An excerpt weighted towards active compounds, which were near 1.1% of everything screened.
p53 reactivator – mutant p53 re-activation in reporter cells. 320,000 compounds, 0.063% hits. AID 504706. Potency, µM (doses to about 92.2 µM), inactives show at the highest dose activity change, positive = activation, actives largely listed as activators. H1299 p53-A138V BP100-luciferase reporter, luminescence, 24 h; also: potency is read from the fitted curve at half-maximal effect; % of control where 0% means no effect; nearly all actives have a fitted effect of over 45% in size
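H1299 (p53-null), stable ts p53-A138V + BP100-Luc; 1000 cells/well, Opti-MEM/10% FBS; cpd 4 pt, 1:5; 24 h, 37 deg C, 5% CO2; detection reagent 10 min RT; luminescence.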
RXFP1 antagonist – blocks the human relaxin receptor RXFP1 | 350,000 compounds, 0.59% hits | activity change, negative = inhibition, % at 57.5 µM | Q9HBX9 | HEK293-RXFP1, relaxin-stimulated cAMP HTRF, 30 min; stronger effect = lower value;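 active = activity change of -60% or lower, but not beyond a set lower limit; inconclusive = change between -60% and -40%, or beyond the set limit; inactive = change above -40%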; also: % is scaled to controls: 0 for no effect and ±100 for the full control effect
Target sequence (Q9HBX9 whole entry, looked up): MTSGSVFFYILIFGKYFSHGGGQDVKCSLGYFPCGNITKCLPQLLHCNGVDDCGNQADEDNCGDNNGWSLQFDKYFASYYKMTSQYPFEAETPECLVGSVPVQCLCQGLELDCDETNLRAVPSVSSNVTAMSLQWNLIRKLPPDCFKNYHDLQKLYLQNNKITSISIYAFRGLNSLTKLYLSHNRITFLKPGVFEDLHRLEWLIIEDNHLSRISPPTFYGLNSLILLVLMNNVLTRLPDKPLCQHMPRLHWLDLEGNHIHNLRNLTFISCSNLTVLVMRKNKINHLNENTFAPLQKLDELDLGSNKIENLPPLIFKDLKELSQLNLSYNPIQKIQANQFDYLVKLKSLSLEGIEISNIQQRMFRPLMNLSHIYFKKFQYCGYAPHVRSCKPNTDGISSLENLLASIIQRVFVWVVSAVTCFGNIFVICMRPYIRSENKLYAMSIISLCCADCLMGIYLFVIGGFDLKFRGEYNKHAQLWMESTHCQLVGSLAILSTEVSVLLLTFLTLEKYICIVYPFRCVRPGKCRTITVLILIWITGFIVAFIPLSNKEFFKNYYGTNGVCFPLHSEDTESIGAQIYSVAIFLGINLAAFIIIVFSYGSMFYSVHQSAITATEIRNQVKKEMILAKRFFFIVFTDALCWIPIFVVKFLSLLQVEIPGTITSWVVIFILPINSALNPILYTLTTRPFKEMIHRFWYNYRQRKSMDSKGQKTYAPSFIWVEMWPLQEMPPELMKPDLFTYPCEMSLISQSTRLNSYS
gsp ag – gsp mutant agonism. gsp mutant cells, cAMP HTRF, 30 min. Potency, µM (highest dose often 76.9 µM), for inactives: at the highest dose activation (cAMP increase), hits mostly activators. 340,000 compounds, 0.13% hits. AID 624287; active = well fitted activation curve with a large enough effect; inconclusive = small, poorly fitted or top-dose-only effect, or another doubt; inactive = no such curve, though single readings can be large or run the other way; cell line not stated here;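 also: phosphodiesterase inhibitor Ro 20-1724 added with compounds to block cAMP breakdown; potency is read from the fitted curve at half-maximal effect; nearly all actives have a fitted effect of over 60% in size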
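Cells stably selected in G418 were plated at 2000/well, grown 16-24 hr, then given compounds in DMSO with the PDE inhibitor […] (300 uM solution added) for 30 min at 37C; cAMP was read by HTRF.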
RXFP1 ag – activates the human relaxin receptor RXFP1; Potency, µM (doses to about 57.5 µM), without a hit: top-dose activation, actives largely listed as activators; HEK293T-RXFP1 cAMP TR-FRET, 30 min; response scale: percent of porcine relaxin response, buffer zero; 370,000 compounds, 0.3% hits; Q9HBX9; also: potency is read from the fitted curve at half-maximal effect; % is scaled to controls: 0 for no effect and ±100 for the full control effect; nearly all actives have a fitted effect of over 60% in size
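Agonist response is measured as cAMP accumulation in an RXFP1-transfected HEK293T line under PDE4 inhibition. Values are scaled between buffer-only and 29 nM porcine relaxin, and EC50s come from standard Hill equation fits.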
Tb PFK inh-1 – inhibitors of T. brucei phosphofructokinase; T. brucei PFK, ADP-Glo luminescence; Potency, µM (top dose mostly 57.5 µM), without a hit: at the top dose activity, negative = inhibition, usual class: inhibitors; 330,000 compounds, 0.17% hits; O15648;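 also: potency is read from the fitted curve at half-maximal effect; 0% = uninhibited 1x PFK enzyme wells and -100% = no-enzyme wells; nearly all actives have a fitted effect of over 60% in size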
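1.25 nM PFK with 0.5 mM F6P and 0.1 mM ATP in 0.1 M TEA pH 8.0, 5 mM MgCl2, incubated 45 min at room temperature; ADP measured by ADP-Glo luminescence; compounds titrated up to 57 uM.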
gsp antagonist – antagonists of gsp mutant (McCune-Albright syndrome). 340,000 compounds, 0.4% hits. Potency, µM (series often up to 76.9 µM), without a hit: at the highest dose activity change, negative = inhibition, hits mostly inhibitors. AID 624288. gsp-mutant cells, cAMP HTRF, 30 min; calls by dose curve; cell line not stated here;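 also: intracellular cAMP measured with PDE inhibitor Ro 20-1724 present during compound exposure; potency is read from the fitted curve at half-maximal effect; % is scaled to controls: 0 for no effect and ±100 for the full control effect; nearly all actives have a fitted effect of over 65% in size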
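HTRF cAMP measurement after 30 min RT detection following 30 min, 37C compound treatment alongside […] (added as 300 uM solution) in G418-selected cells seeded at 2000/well and grown 16–24 h.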
Tb PFK KinaseGlo – orthogonal confirmation of T. brucei phosphofructokinase inhibitors | shares compounds with Tb PFK inh-1 | Tb PFK enzyme, ATP depletion, Kinase-Glo Plus luminescence | Potency, µM (top dose mostly 57.5 µM), for the others: at the top dose inhibition | 1,100 compounds, 47% hits; calls by dose curve; also: potency is read from the fitted curve at half-maximal effect; nearly all actives have a fitted effect of over 60% in size
Tb PFK inh-2 – validation of T. brucei phosphofructokinase inhibitors. shares compounds with Tb PFK inh-1. purified T. brucei PFK, ADP-Glo luminescence, 45 min. 1,100 compounds, 41% hits. AID 504637. Potency, µM (doses to about 57.5 µM), for the others: at the top dose activity change, negative = inhibition, usual class: inhibitors;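 also: potency is read from the fitted curve at half-maximal effect; plate controls were full PFK enzyme control for no effect and no enzyme control for full effect; nearly all actives have a fitted effect of over 60% in size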
Starred values were filed as active, the others as inactive; ? = inconclusive; / = not tested or not shown; [ ] = another dose, or the depositor's remark. Unless noted, calls follow the shape of the dose curve; as a rule, active = well fitted curve in the direction sought with a large enough effect; inconclusive = small, poorly fitted or top-dose-only effect, or another doubt; inactive = no such curve, though single readings can be large; an effect the other way counts as inactive or inconclusive.

SMILES	p53 reactivator	RXFP1 antagonist	gsp ag	RXFP1 ag	Tb PFK inh-1	gsp antagonist	Tb PFK KinaseGlo	Tb PFK inh-2
COc1ccc(N=C2S/C(=C\c3ccc(OCC(=O)O)cc3)C(=O)N2CCc2c[nH]c3ccccc23)cc1	-3%	-27	-79%	1%	1.1µM*	-13%	?	?
O=C(c1ccccc1)C(Cc1ccccc1)N1CCOCC1 (stereo not given)	/	-12	-8%	/	/	2%	/	/
Cc1ccc(-c2ccc(C3C(C#N)=C(N)Oc4n[nH]c(C)c43)o2)cc1 (stereo not given)	-11%	-5	18%	0%	?	?	?	-17%
NCCc1c[nH]c2ccc(C(N)=O)cc12	3%	/	/	0%	-2%	0%	/	/
CN1CC(C(=O)c2ccc(F)cc2)C(c2ccc(F)cc2)C1 (stereo not given)	-2%	-3	11%	-2%	-2%	8%	/	/
COc1ccc(OC)c(NC(=O)COC(=O)c2cc3c(s2)CCC3)c1	14%	-8	?	3%	?	5%	?	?
O=C1CC(=O)N(c2ccc(Cl)cc2)C(=O)N1	10%	-14	2%[15.4 µM]	-5%	-5%	15%	/	/
CCN(CC)C(=O)COc1cc(C)cc2oc(=O)c3c(c12)CCCC3	/	4	-18%	2%	6%	-25%	/	/
COC(=O)C1=C(c2ccc(OCc3ccccc3)cc2)C[C@@H]2CC[C@H]1N2C(=O)NCc1ccc(N(C)C)cc1	-7%	/	-23%	0%	-2%	-21%	/	/
Cc1n[nH]c(C)c1Sc1ccccc1[N+](=O)[O-]	18%	8	7%[15.4 µM]	0%	?	-9%	?	?
O=C(N/N=C/c1ccco1)C1COc2ccccc2O1 (stereo not given)	21%	-4	-39%	-1%	?	4%	?	?
S=C(N1CCCCCC1)N1CC1	/	1	-4%[15.4 µM]	/	/	8%	/	/
O=C(NCCc1ccccc1)c1ccc2nc(-c3ccco3)c(-c3ccco3)nc2c1	-2%	-6	13%	2%	?	2%	?	?
CCOc1ccc(NC(=O)c2ccc(NC(=O)COC(=O)Cc3ccccc3)cc2)cc1	?	-16	2%[15.4 µM]	1%	-2%	1%	/	/
Cc1ccc(-n2sc3ccccc3c2=O)cc1S(=O)(=O)N1CCCCC1	28%	/	/	3%	13µM*	-22%	?	6.7µM*
Cc1ccccc1-n1sc2cc(F)ccc2c1=O	-7%	?	8%[15.4 µM]	5%	2.7µM*	-28%	?	11µM*
CCCCSP1(=S)NCCCO1 (stereo not given)	7%	0	-32%	0%	3%	10%	/	/
C/C=C1/CN2C3CC1C(CO)(C(=O)OC)C2Cc1c3n(C)c2ccccc12 (stereo not given)	2%	2	-38%	-2%	-4%	1%	/	/
NC(=O)CCN1CCN(C(=O)c2ccc3nc(Cc4cccc(Cl)c4)oc3c2)CC1	2%	-4	7%	1%	?	3%	12µM*	27µM*
Cc1cc(C)c(C)c(S(=O)(=O)N2CCC(C(=O)OCC(=O)N3c4ccccc4NC(=O)C3(C)C)CC2)c1C	-3%	7	-2%	1%	?	6%	?	?
C=C(C)C(=O)Nc1cccc(C2=NOC3(C2)C[C@@H](C(N)=O)N(C(=O)/C(C)=C/C)C3)c1 (stereo not given in full)	-3%	/	-1%	0%	3.4µM*	3%	0.19µM*	0.17µM*
Cc1ccc(C(=O)Nc2nnc(CC(=O)N/N=C/c3ccc(O)c(O)c3)s2)cc1	12%	-7	?	0%	?	-6%	-11%	4%
CP(=O)(O)CN1CCCCC1	-1%	10	-49%	4%	24%	-2%	/	/
O=C(O)Cn1cc(/C=C2\C(=O)NC(=O)N(c3ccc(Br)cc3)C2=O)c2ccccc21	0%	-3	-3%[15.4 µM]	4%	-9%	-12%	/	/
Cc1cccc(NC(=O)Cn2nc([N+](=O)[O-])c(Br)c2C)n1	28%	-9	-13%[15.4 µM]	0%	17µM*	12%	12µM*	21µM*
SMILES	p53 reactivator	RXFP1 antagonist	gsp ag	RXFP1 ag	Tb PFK inh-1	gsp antagonist	Tb PFK KinaseGlo	Tb PFK inh-2
NS(=O)(=O)c1ccc(-c2ccc(C=C3C(=O)NC(=O)NC3=O)o2)cc1	16%	/	?	1%	-20%	0%	/	/
COc1ccc(NC(=O)CNc2cccc(C#N)c2)cc1Cl	1%	-3	-34%	-1%	?	-17%	?	?
Cc1cc[n+](-c2[nH]c(=O)sc2/C=N/N=C(\[O-])c2ccncc2)cc1	6%	0	-2%	1%	19µM*	2%	?	-21%
O=c1[nH]c(=O)n(C2CCCCCC2)c(O)c1C=NCc1cccnc1	-2%	-2	14%[15.4 µM]	3%	2%	-7%	/	/
O=C(OCc1ccc(Cl)c(Cl)c1)c1ccc[nH]1	?	-12	-45%[15.4 µM]	2%	?	?	24µM*	21µM*
Cc1ccc(CN2C(=O)N/C(=C\c3cccn3-c3cccc(C(=O)O)c3)C2=O)cc1	-4%	-9	-4%[15.4 µM]	-1%	?	?	?	?
CCN1CCN(C(=O)COc2ccc(S(=O)(=O)N3CCOCC3)cc2Cl)CC1	0%	-4	-9%[15.4 µM]	-2%	-20%	11%	/	/
O=C(Nc1cccc(Cl)c1)OCC#CCN1CCCC1	/	-3	-7%	/	/	7%	/	/
O=C(N/N=C/c1c(O)n(Cc2ccc(F)cc2)c(=S)[nH]c1=O)c1ccncc1	-3%	-1	-13%	2%	-5%	-7%	/	/
CN(C)c1ccc(C(=S)N2CCN(c3ccc([N+](=O)[O-])cc3)CC2)cc1	1%	-8	1%[15.4 µM]	0%	12µM*	-1%	8.5µM*	13µM*
CC1(C)OC(=O)C(=Cc2ccc(-c3ccc(S(N)(=O)=O)cc3)o2)C(=O)O1	5%	-105*	10%	1%	?	?	7%	?
COc1ccc(O)c2c(=O)c3c(OC)cc4c(c3oc12)C1C=COC1O4 (stereo not given)	3%	10	-40%	1%	-4%	-10%	/	/
O=C1NC(=O)C(Cc2ccccc2)(Cc2ccccc2)C(=O)N1	/	2	-47%	/	/	5%	/	/
CCC1(CCCC(=O)c2ccc(F)cc2)C(=O)NC(=S)NC1=O	0%	-12	-6%	5%	0%	-11%	/	/
COCCNC(=O)Cn1cc(C=C2C(=O)NC(=O)NC2=O)c2ccccc21	-4%	-4	-3%[15.4 µM]	0%	1%	-2%	/	/
